Screening data deposited in PubChem by National Center for Advancing Translational Sciences (NCATS).
JMJD2A Tudor – blocks the human JMJD2A Tudor domain | AlphaScreen JMJD2A-Tudor / H3K4me3 peptide binding | Potency, µM (doses to about 114 µM), for the others: top-dose activity change, negative = inhibition, actives largely listed as inhibitors | 390,000 tested, 4.4% active; note: % is set by controls: 0 for no effect and ±100 for the full control effect; nearly all actives have a fitted effect of over 50% in size
G9a inh – G9a (human) methyltransferase inhibition | Q96KQ7 | G9a H3K9 monomethylation, AlphaScreen, 2 h | Potency, µM (titrated, usually from 102 µM), for the others: at the highest dose activity, negative = inhibition, usual class: inhibitors | 350,000 tested, 8.8% active; note: % is set by controls: 0 for no effect and ±100 for the full control effect; nearly all actives have a fitted effect of over 75% in size
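Signal arises when biotinylated H3K9 peptide, once monomethylated, bridges streptavidin donor and antibody-captured acceptor beads. Enzyme at 20 nM was preincubated 15 min with test compounds; peptide 500 nM and SAM 20 uM then reacted for 2 h.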
BAZ2B block – blocks human BAZ2B | Q9UIF8 | AlphaScreen BAZ2B-H3K14Ac peptide displacement | Potency, µM (series often up to 114 µM), inactives show at the highest dose activity change, negative = inhibition, usual class: inhibitors | 360,000 tested, 4.4% active; note: % is set by controls: 0 for no effect and ±100 for the full control effect; nearly all actives have a fitted effect of over 60% in size
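In this displacement format the biotinylated H3(5-23) peptide acetylated at Lys14 serves as ligand at 50 nM, with BAZ2B at 50 nM in PBS pH 7.4 containing 0.01% Tween-20. Donor and acceptor beads are 10 ug/mL final.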
GLS inhibitor – blocks human kidney-isoform glutaminase activity. GLS enzymatic activity, qHTS titration. Potency, µM (top dose mostly 45.5 µM), for the others: at the highest dose activity change, negative = inhibition, most hits filed as inhibitors. 410,000 tested, 0.21% active. AID 624170; note: % is set by controls: 0 for no effect and ±100 for the full control effect
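Coupled fluorescence readout: glutamate oxidase/HRP/Amplex Red detect glutamate formed by hKGA from L-glutamine (1 mM solution added). Buffer 45 mM KH2PO4 pH 8.2, 0.02% Tween-20; reads at t0 and 30 min RT.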
HP1b binding inh – HP1-beta chromodomain-methylated histone interaction inhibition; AID 540317; Potency, µM (highest dose often 114 µM), inactives show top-dose activity change, negative = inhibition, hits mostly inhibitors; AlphaScreen HP1-beta / biotin-H3K9me3 peptide binding; P83916; 390,000 tested, 0.56% active; note: nearly all actives have a fitted effect of over 70% in size
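Compound inhibition of the preformed complex between 50 nM HP1-beta and 50 nM biotinylated H3K9me3 peptide was read by AlphaScreen. Buffer was PBS pH 7.4 with 0.01% Tween-20. Incubations ran 30 min at room temperature, with 10 ug/mL donor/acceptor beads.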
* hit, by the source's call; ? = inconclusive; nt = not tested or not shown; ! = a repeat was not active; [ ] = dose if it differs, or a comment. Hits are enriched below; roughly 10% of the tested compounds scored in any of these assays. Calls come from the whole dose curve; as a rule, active = well fitted curve in the direction sought with a large enough effect; inconclusive = small, poorly fitted or top-dose-only effect, or another doubt; inactive = no such curve, though single readings can be large; an effect the other way counts as inactive or inconclusive. Potency is the fitted concentration of half-maximal effect.

SMILES	JMJD2A Tudor	G9a inh	BAZ2B block	GLS inhibitor	HP1b binding inh
Nc1cccnc1Oc1ccc(F)cc1F	-12.2%	-31.3%	-7.8%	6.0%	6.8%
CCOc1cc2[nH]c(=O)n(CC3CCC(C(=O)NCCCOC)CC3)c(=O)c2cc1OCC (stereo not given)	-11.5%	5.7%	-1.2%	8.6%	27.5%
COc1ccc(NC(=S)NC2CCCCCC2)c(OC)c1	-29.6%	?	?	19.9%	?
CCOc1cc(-c2sc(Nc3ccccc3)n[n+]2C)ccc1OC	-11.1%	44.7µM*	?	-4.2%	52.1%
COc1ccc(/C=C2\SC(=O)N(CCNC(=O)CN3C(=O)NC4(CCCC4)C3=O)C2=O)cc1	-20.7%	50.1µM*	9.2%	-1.7%	13.0%
CC(=O)C1=C(O)C(=O)N(c2ccc(Br)cc2)C1c1cccc(F)c1 (stereo not given)	-23.3%	44.7µM*	-34.2%	14.0%	11.1%
COc1cc(C(=O)N=c2sc3c(C)ccc(OC)c3n2C)cc(OC)c1OC	-1.7%	nt	5.1%	-10.5%	40.7%
COc1cccc(-c2nc(SCC(=O)Nc3ccc4c(c3)OCCO4)c(-c3ccccc3)[nH]2)c1	?	?	-33.3%	-18.5%	17.1%
C=CCc1cccc(Cl)c1OCCCNC1CCCC1	50.1µM*	nt	?	-13.5%	8.0%
COc1cc(OC)cc(OC(=O)c2cccc(S(=O)(=O)N3CCN(C)CC3)c2)c1	-23.0%	?	-7.9%	-0.3%	3.6%
CCN(CC)S(=O)(=O)c1ccc(N2CCCC2)c(NC(=O)CC(C)(C)C)c1	-14.8%	nt	18.5%	6.9%	3.1%
COc1ccc([C@@H]2[C@@H]3C(=O)N(C(C)(C)C)C(=O)[C@@H]3[C@]3(Cc4ccc(Cl)cc4)C(=O)N(c4cccc(Br)c4)C(=O)N23)cc1	-21.8%	-8.7%	-4.8%	-0.9%	21.7%
O=C(NCCCN1CCOCC1)c1c(O)c2ccccc2[nH]c1=O	-22.9%[57.1 µM]	50.1µM*	-10.4%	2.1%	55.6%
CC(C(=O)Nc1ccc([N+](=O)[O-])cc1)N1CCN(C/C=C/c2ccccc2)CC1 (stereo not given)	?	-20.3%	-10.8%	4.8%	-25.3%
Cc1cc([N+](=O)[O-])cc(/C=N\NC(=O)C2COc3ccccc3O2)c1O (stereo not given)	50.1µM*	-50.6%	28.2µM*	27.0%	29.7%
Clc1ccccc1CN1CCN(/N=C/c2ccncc2)CC1	?	44.7µM*	44.7µM*	3.2%	-5.9%
NC(=O)C1CCN(c2nc(-c3ccccc3-c3ccccc3)cs2)CC1	44.7µM*	-1.3%[12.7 µM]	?	6.9%	-14.6%
CC1(C)CC(=O)C(N=Nc2ccc(C(F)(F)F)cc2[N+](=O)[O-])=C(O)C1	50.1µM*	nt	20µM*	6.4%	?
CCN1CCN(c2ccc(S(=O)(=O)N3CCOCC3)cc2NC(=O)c2cc(F)c(F)c(F)c2F)CC1	nt	nt	nt	-0.1%	nt
Cc1ccccc1OCC(=O)OCC(=O)NCC1CCCO1 (stereo not given)	-17.2%	15.2%	-9.7%	4.1%	33.1%
CCOC(=O)C(C)N1C(=O)S/C(=C\c2ccc(-c3ccccc3C(=O)O)o2)C1=O (stereo not given)	22.4µM*	10µM*	25.1µM*	12.6µM*	?
CCCCn1c(N)c(N(CCOC)C(=O)c2ccc(C)c(S(=O)(=O)N3CCOCC3)c2)c(=O)[nH]c1=O	0.7%	4.4%[0.501 µM]	1.2%	0.6%	34.5%
Cc1ccc(Nc2nc(-c3ccc(C)cc3)c(CC(=O)O)s2)cc1	?	35.5µM*	?	-18.2%	-23.2%
N#CCCN(CCC#N)C(=O)c1ccc(Cl)cc1	-2.6%	-32.2%	3.2%	-5.8%	24.1%
O=C(NCc1ccccn1)c1cccc(S(=O)(=O)NCc2ccccc2)c1	-13.0%	14.5%	56.2µM*	1.6%	44.6%
SMILES	JMJD2A Tudor	G9a inh	BAZ2B block	GLS inhibitor	HP1b binding inh
O=C(Cn1cc(C(=O)C2CC2)c2ccccc21)Nc1ccc(F)cc1	0.0%	17.3%[59 µM]	2.3%	-1.9%	13.8%
COc1cc(/C=N/NC(N)=O)ccc1OC(=O)c1ccc(C)cc1	nt	-6.4%[59 µM]	0.7%	nt	nt
C/C(=N\NC(=O)c1ccc(Cl)c(Cl)c1)c1ccc(Br)s1	-5.3%	27.5%[59 µM]	11.8%	0.0%	33.1%
COc1cc2c(cc1NC(=O)C1CCCO1)oc1ccccc12 (stereo not given)	1.9%	-29.7%[12.7 µM]	6.1%	5.1%	27.0%
CN1C(=O)C(N=Nc2ccc([N+](=O)[O-])cc2)SC1=S (stereo not given)	22.4µM*	nt	nt	4.7%	?
CC(=O)Nc1nc(CC(C)C)cc(-c2ccco2)c1C#N	-5.2%	15.8µM*	3.5%	5.0%	17.3%
O=c1oc2c(CN3CCOCC3)c(O)c(Cl)cc2c2c1CCCC2	-2.3%	79.4µM*	11.3%	30.4%	15.9%
COc1ccc(NC(=O)c2ccccc2NS(=O)(=O)c2ccc(C)cc2)c([N+](=O)[O-])c1	?	3.16µM*	?	-3.8%	-29.6%
COc1ccc(OC)c(NC(=O)/C=C/c2ccc(S(=O)(=O)N3CCOCC3)cc2)c1	-34.2%	50.1µM*	-25.9%	0.9%	2.4%
CCCC(=O)NC(c1ccccc1)c1c(O)ccc2ccccc12 (stereo not given)	-15.1%	37.8%	-4.2%	7.3%	4.0%
CC1C/C(=C/c2ccncc2)C(=O)/C(=C/c2ccncc2)C1 (stereo not given)	-13.0%	-4.6%[59 µM]	?	-16.6%	33.7%
COc1ccc(S(=O)(=O)NNC(=O)Cc2csc(C)n2)cc1[N+](=O)[O-]	?	?	79.4µM*	-1.2%	4.0%
Cc1ccc(Cn2c(CN3CCC(C(=O)O)CC3)cc3ccccc32)cc1	-11.4%	-5.0%[59 µM]	-6.9%	10.3%	24.5%
COc1ccc(-c2csc(Nc3cccc(C)n3)n2)cc1C	-24.4%	50.1µM*	-34.1%	?	-27.6%
COc1ccc(C(C)=O)cc1CSc1nnc(Nc2ccc(C)cc2)s1	3.1%	10µM*	-33.5%	-23.9%	52.7%
Cn1cccc1/C=N\NC(=O)C1COc2ccc(C(C)(C)C)cc2O1 (stereo not given)	-10.5%	nt	35.5µM*	5.7%	6.6%
CN1CCN(NS(=O)(=O)c2ccc(Cl)cc2)CC1	-10.9%	1.12µM*	1.2%	-20.4%	15.0%
COc1cc(NS(=O)(=O)c2ccc(NC(=S)NC(=O)c3ccco3)cc2)ncn1	-3.4%	50.1µM*	-19.9%	18.0%	15.9%
COc1ccccc1C(=O)Nc1cccc(OCc2cc(=O)n3c(C)csc3n2)c1	-9.9%	?	-9.2%	2.6%	18.6%
CCc1ccc(OCC(=O)N/N=C2\CC(=O)c3ccccc32)cc1	nt	12.6µM*	-28.7%	nt	nt
CCCCNc1nnc(SCC(=O)c2c[nH]c3ccccc23)s1	-10.3%	28.2µM*	-4.7%	-1.8%	32.8%
O=C(COc1ccc(Br)cc1)N/N=C1/SCC(=O)N1Cc1ccco1	15.8µM*	-43.6%	?	0.0%	?
O=C(O)c1cccc(S(=O)(=O)Nc2cccc3ccccc23)c1	-24.8%	39.8µM*	-1.4%	10.8%	1.4%
CC(C)N1CCc2c(sc(NC(=O)c3cc4cc([N+](=O)[O-])ccc4s3)c2C(N)=O)C1	?	39.8µM*	39.8µM*	-0.6%	?
